ABCB6 inh MLPCN – ABCB6 transporter inhibitors, primary screen, K562-ABCB6 cells, flow cytometry, MLPCN library; K562-ABCB6 porphyrin accumulation, 1 h; stronger effect = lower value; fluorescence ratio to DMSO, % at 10 µM; hit rate 0.19% among 360,000; ATP-binding cassette sub-family B member 6 (Homo sapiens), Q9NP58;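 active = fluorescence ratio to DMSO below 75%, the collection mean minus 3 SD; inconclusive = too few cells collected in the well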;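 also: signal is porphyrin accumulated inside mitochondria; 100% equals median channel fluorescence of DMSO control wells; lower ratio means ABCB6 inhibition with less porphyrin fluorescence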
Target sequence (Q9NP58 whole entry, looked up): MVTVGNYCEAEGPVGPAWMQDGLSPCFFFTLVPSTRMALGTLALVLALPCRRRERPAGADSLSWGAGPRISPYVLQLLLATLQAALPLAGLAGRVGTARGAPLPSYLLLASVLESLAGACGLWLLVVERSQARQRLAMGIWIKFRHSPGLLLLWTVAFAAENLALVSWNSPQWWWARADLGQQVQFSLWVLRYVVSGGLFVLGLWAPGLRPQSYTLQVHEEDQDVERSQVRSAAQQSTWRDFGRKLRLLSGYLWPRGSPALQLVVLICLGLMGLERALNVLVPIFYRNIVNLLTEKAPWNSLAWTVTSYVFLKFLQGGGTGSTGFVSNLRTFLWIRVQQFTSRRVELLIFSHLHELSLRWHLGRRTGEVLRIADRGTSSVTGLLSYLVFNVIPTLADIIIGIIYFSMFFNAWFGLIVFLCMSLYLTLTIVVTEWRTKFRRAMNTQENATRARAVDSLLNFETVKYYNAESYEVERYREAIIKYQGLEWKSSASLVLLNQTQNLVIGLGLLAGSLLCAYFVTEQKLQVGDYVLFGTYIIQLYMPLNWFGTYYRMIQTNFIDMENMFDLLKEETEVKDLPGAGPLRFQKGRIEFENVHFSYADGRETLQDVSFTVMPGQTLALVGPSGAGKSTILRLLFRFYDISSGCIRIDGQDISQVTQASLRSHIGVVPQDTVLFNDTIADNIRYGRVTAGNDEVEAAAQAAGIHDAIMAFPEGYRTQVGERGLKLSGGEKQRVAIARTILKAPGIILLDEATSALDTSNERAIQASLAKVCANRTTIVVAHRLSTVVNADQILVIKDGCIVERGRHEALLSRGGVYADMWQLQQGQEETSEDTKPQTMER
Glyco luc inh – increase of ERlucT glycosylation luciferase signal, primary screen, N-linked glycosylation inhibitor project, D54 ERlucT cells, luminescence, set 2; hit rate 0.23% among 360,000; reporter increase, % at 12.5 µM; D54 ERlucT glycosylation luciferase reporter, 24 h; percent of 100 nM tunicamycin response; AID 588692, 2011;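 active = mean luciferase reporter signal, scaled so untreated is 0 and the glycosylation-blocking control 100, at or above a set limit in every replicate; inconclusive = mean reaches the limit but not every replicate does; inactive = mean below the limit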;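 also: luciferase carries N-glycosylation sites so blocking glycosylation raises the light; 0% = median of neutral control wells and 100% = median of 100 nM tunicamycin wells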
Myeloid diff 2 – induction of myeloid progenitor differentiation, primary screen, cell-based, flow cytometry, MLPCN library. AID 624256, 2012. ER-HoxA9 myeloid progenitors, lysozyme-GFP differentiation. calls only at 10 µM. hit rate 1% among 360,000;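 active = normalized GFP-positive differentiation at or above the plate's own cutoff, the solvent-only control mean plus 3 SD; inconclusive = no clear call, values can overlap the other calls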;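 also: cells exposed to compound for four days before flow analysis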
RAD54 inh – inhibitors of human RAD54 branch migration, primary screen, biochemical, fluorescence, single point | inhibition, % at 10.4 µM | RAD54 Holliday junction branch migration, FAM/BHQ fluorescence | hit rate 0.14% among 360,000;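 active = mean normalized replicate activity at least 40 and at least half of replicates scoring 40 or more; inconclusive = only one of the two criteria met; inactive = mean below 40 and under half of replicates reaching 40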;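 also: 0% = median of neutral control wells and 100% = median of positive control wells; inhibitors cause a drop in the FAM fluorescence signal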
Vif imaging – HIV Vif self-association inhibitors, primary screen, imaging, HEK293T, single point; AID 602346, 2012; HEK293T cells, Vif self-association by quenched fluorescence, 24 h; inhibition, % at 7.49 µM; hit rate 0.35% among 340,000; in the data active = inhibition above about 50%, passing the limit was not always enough; inconclusive = no clear call, values can overlap the other calls; inactive = below about 31%
Starred values were filed as active, the others as inactive; i = inactive; ? = inconclusive; nt = no result shown; + = active, no number; ! = a repeat was not active. In the library only some 1.6% were active in any assay of this set; here they are far more common.

SMILES	ABCB6 inh MLPCN	Glyco luc inh	Myeloid diff 2	RAD54 inh	Vif imaging
CC(/C=C1\SC(=S)N(CC(=O)N2CCN(c3ccccc3)CC2)C1=O)=C\c1ccccc1	99	-2	i	nt	2
CCN1C(=O)c2cccc3c(S(=O)(=O)Nc4ccncc4)ccc1c23	93	4	i	-5	-10
N#C/C(=C\c1ccc(OCc2ccccc2)cc1)C(=O)Nc1nc2c(s1)CCN(Cc1ccccc1)C2	93	-1	i	-1	4
Cc1ccc(-c2ccc3c(c2)O[C@@H](CN(C)C)[C@H](C)CN([C@H](C)CO)S3(=O)=O)cc1	nt	nt	nt	-6	nt
Cc1noc(C)c1NC(=O)N(C)C[C@@H]1OCCCC[C@H](C)Oc2ccc(NC(=O)C3CCCCC3)cc2C(=O)N([C@@H](C)CO)C[C@@H]1C	nt	nt	nt	-4	nt
CCCC#Cc1ccc2c(c1)O[C@@H](CN(C)C(=O)NC(C)C)[C@@H](C)CN([C@H](C)CO)S2(=O)=O	nt	nt	nt	1	nt
Nc1nc2ccccc2nc1N1CCCC1	98	3	i	-1	12
O[C@H]1C[C@H](c2ccccc2)N(CC2CCCCC2)C[C@@H]1n1cc(-c2ccc(F)cc2)nn1	98	-5	i	-23	nt
CO[C@@H]1CN(C)C(=O)c2cc(NC(=O)C3CC3)ccc2OC[C@H](C)N(C(=O)CN2CCOCC2)C[C@H]1C	nt	nt	nt	3	nt
CCn1nc(C)c(Br)c1-c1nc(CS(=O)(=O)c2ccsc2)no1	91	0	i	-6	56*
CCCC#Cc1ccc2c(c1)O[C@@H](CN(C)C(=O)C1CCC1)[C@@H](C)CN([C@@H](C)CO)S2(=O)=O	nt	nt	nt	7	nt
COCCn1c(-c2ccc(-c3ccc([N+](=O)[O-])cc3Br)o2)nc2c1c(=O)[nH]c(=O)n2CC(C)C	121	-7	+	-8	6
O=c1c(Br)ccc(Br)cc1Br	19*	-20	?	-2	168*
N#CCC(CNc1ncc(C(F)(F)F)cc1Cl)OC(=O)c1ccc(Cl)cc1 (stereo unspecified)	97	20	i	-4	3
COCC(=O)N1C[C@@H](C)[C@@H](OC)CN(C)C(=O)c2cc(NS(C)(=O)=O)ccc2OC[C@H]1C	nt	nt	nt	4	nt
COc1ccc(CCN2CN(S(=O)(=O)c3ccccc3)c3nc4ccccc4nc32)cc1	102	0	i	nt	-11
COc1ccc2[nH]c(C)c(CCN(Cc3cccs3)C(=S)Nc3cccc(F)c3)c2c1	119	-8	+	-14	6
O=[N+]([O-])c1ccc(N2N=C(c3ccccc3)CC2c2ccccc2O)cc1 (stereo unspecified)	206	-2	+	nt	7
CCOC(=O)c1ccc[n+](CC(=O)Nc2cc(C(F)(F)F)ccc2Cl)c1	117	5	i	nt	53*
N=c1c(S(=O)(=O)c2ccccc2)cc2c(=O)n3ccccc3nc2n1C1CCCC1	94	-1	+	-2	29
CN(C)CCN1CC(O)=C(c2nc3ccccc3s2)C1=N	100	-3	i	15	3
CCN(CC)c1ccc(/C=C2\SC(N)=NC2=O)cc1	140	1	+	-17	i
COCCOC(=O)c1[nH]c2c(c1C)C(=O)CC(c1ccccc1)C2 (stereo unspecified)	101	18	nt	1	8
COc1ccc(NC(=O)Nc2ccc3c(c2)C(=O)N([C@@H](C)CO)C[C@@H](C)[C@@H](CN(C)C(=O)Nc2cccc4ccccc24)OCCCC[C@H](C)O3)cc1	nt	nt	nt	3	nt
C[C@@H]1CCCCO[C@H](CN(C)Cc2ccccc2)[C@@H](C)CN([C@@H](C)CO)C(=O)c2cc(NC(=O)Nc3ccccc3)ccc2O1	nt	nt	nt	-11	nt
SMILES	ABCB6 inh MLPCN	Glyco luc inh	Myeloid diff 2	RAD54 inh	Vif imaging
COc1cccc(C(=O)Nc2ccc(N(C)C)cc2)c1OC	138	-5	+	3	-2
C[C@H]1CN([C@@H](C)CO)C(=O)c2cc(NC(=O)Nc3ccc(F)cc3)ccc2O[C@@H]1CN(C)Cc1ccc(Oc2ccccc2)cc1	nt	nt	nt	-3	nt
CCc1sc(NC(=O)c2cc3ccccc3oc2=O)nc1-c1cccs1	94	-2	i	-2	55*
COc1ccc(C)cc1S(=O)(=O)N(CC(=O)NCc1ccc(Cl)cc1)Cc1ccccc1	100	-6	+	1	-13
COc1ccc(Cl)cc1NC(=O)CSc1nc(NS(=O)(=O)c2ccc(C)cc2)cc(=O)[nH]1	91	-4	+	6	-11
COc1cc(Nc2nc3c(N)cc(C(F)(F)F)cc3nc2-c2ccccc2)cc(OC)c1OC	91	26*	i	nt	6
Cc1cc(NCCN2CCOCC2)c2ccc3ccccc3c2n1	102	38*	i	nt	1
COc1ccccc1N(CC(=O)NC1CCCC1)S(=O)(=O)c1ccc(C)cc1	96	-1	i	10	1
Cc1ccc(NC(=O)CSc2nnnn2-c2ccc3c(c2)OCO3)cc1C	91	0	+	-6	18
COc1ccc2c(c1)c(CC(=O)Nc1cc(C)ccc1C)c(C)n2C(=O)c1ccc(Cl)cc1	107	-10	+	-2	-3
C[C@@H]1CN([C@H](C)CO)C(=O)c2cc(-c3ccccc3)cnc2O[C@@H]1CN(C)C(=O)c1ccccc1F	nt	nt	nt	0	nt
CO[C@H]1CN(C)C(=O)c2ccc(NC(=O)C3CC3)cc2OC[C@@H](C)N(C(=O)C2CCCCC2)C[C@H]1C	nt	nt	nt	0	nt
CC(C)(C)OC(=O)n1cc(/C=N/NC(=O)c2ccco2)c2ccccc21	94	1	+	0	-1
CCCCn1c(N)c(N(CC)C(=O)c2cc(CC)c(C)s2)c(=O)[nH]c1=O	97	-3	i	nt	55*
CC1CCc2cccc3c2N1c1cc(C#N)c(C#N)cc1O3 (stereo unspecified)	149	0	+	5	6
CC1CCC(NC(=O)N(CCCl)N=O)CC1 (stereo unspecified)	106	?	i	-1	59*
CCc1cccc(CC)c1NC(=O)CN(CC(=O)O)CC(=O)O	98	1	i	-10	1
COc1ccc(C=CC(=O)c2ccc(OC)c(OC)c2O)cc1OC	94	37*	i	-4	3
COc1ccc2oc(-c3ccc(C)c(NC(=O)CSc4ccc(Cl)cc4)c3)nc2c1	98	1	+	nt	9
COc1ccc(/C=C2\SC(=S)N(CCCC(=O)N3CCCCC3CCO)C2=O)cc1 (stereo unspecified)	100	-1	+	nt	-7
CNC(=O)/C(C#N)=C/c1c(N2CCCCCC2)nc2ccccn2c1=O	222	1	+	-26	14
Cc1cc2c3c(c1)C1(C(=O)N3C(C)(C)CC2C)C(C#N)=C(N)Oc2n[nH]c(C)c21 (stereo unspecified)	103	-1	i	nt	21
O=C(C[C@H]1CC[C@H](NC(=O)CN2CCOCC2)[C@@H](CO)O1)NC1CCCCC1	nt	nt	nt	0	nt
CN(N)c1nc(C(F)(F)F)nc2ccccc12	88	-3	+	4	-2

High-throughput results: PubChem, several laboratories
